In PubChem BioAssay (EPA / NIEHS):
Active and inactive are the calls of the source. How the source made its calls: active means hit-call score of the fitted dose curve at least 0.9, where 1 is the maximum; inconclusive means response in the unintended direction; inactive means score below 0.9.

target: Peroxisome proliferator-activated receptor gamma (Homo sapiens) (UniProt P37231); experiment: OT_PPARg_PPARgSRC1_1440: Odyssey Thera (OT) 24-hour Protein-Complementation Assay for Peroxisome Proliferator-activated Receptor Gamma/ SRC-1 Co-activator (AID 2283388);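 further: nuclear to cytoplasmic ratio of reconstituted Venus YFP fluorescence in fixed imaged cells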
Protocol: OT_PPARg_PPARgSRC1_1440 is a cell-based assay that uses HEK293T, a human kidney cell line, with measurements taken at 24 hours after chemical dosing in a 384-well plate.OT_PPARg_PPARgSRC1_1440 is one of one assay component(s) measured or calculated from the OT_PPARg_PPARgSRC1_1440 assay. It is designed to make measurements of protein fragment complementation, a form of binding reporter, as detected with fluorescence intensity signals by Protein-fragment Complementation technology.Data from the assay component OT_PPARg_PPARgSRC1_1440 was analyzed into 1 assay endpoint. This assay endpoint, OT_PPARg_PPARgSRC1_1440, was analyzed in the positive analysis fitting direction relative to DMSO as the negative control and baseline of activity. Using a type of binding reporter, measures of receptor for gain-of-signal activity can be used to understand the binding at the pathway-level as they relate to the gene PPARG. Furthermore, this assay endpoint can be referred to as a primary readout, because the performed assay has only produced 1 assay endpoint. To generalize the intended target to other relatable targets, this assay endpoint is annotated to the nuclear receptor intended target family, where the subfamily is non-steroidal.
The OT PPARg/SRC-1 assay assessed receptor-chemical interactions using a rapidly maturing, intensely fluorescent mutant of YFP known as Venus, rationally dissected into two separate fragments. The fragments were obtained as follows: first, fragments coding for YFP1 and YFP2 (corresponding to amino acid residues 1-158 and 159-239 of the full length YFP, respectively) were generated by oligonucleotide synthesis (Blue Heron Biotechnology), and then PCR mutagenesis was used to generate the mutant fragments IFP1 and IFP2. Fusion constructs were transfected into HEK293T cells with a (Gly4Ser)2 linker between the PPARg/SRC-1 and YFP fragment genes to facilitate complementation when interacting proteins bring fragments into close proximity. The construct is transiently transfected in HEK293T cells 48 hours prior to treatment with test compounds. Cells are seeded into optical quality 384-well poly-D-lysine coated plates in MEM alpha medium (Invitrogen) supplemented with 10 percent FBS (Gemini Bio-Products) 1 percent penicillin and 1 percent streptomycin, and grown in 37C incubator equilibrated to 5 percent CO2. Cells are allowed to adhere for 24 hours prior to treatment with compounds of interest or controls for 24 hours. Cells are fixed in 4 percent formaldehyde and stained with Draq5 (BioStatus) to identify cells and subcellular compartment boundaries prior to signal detection. 8 Images per well were acquired on an Evotec Opera at 2 wavelengths (488 and 635nm), and the ratio of fluorescence in the nucleus relative to fluorescence in the cytoplasm (N/C Ratio) in the 488nm channel was calculated for a minimum of 350 cells per image.

Peroxisome proliferator-activated receptor gamma (Homo sapiens), sequence (P37231 whole entry, looked up, the tested form may be a part): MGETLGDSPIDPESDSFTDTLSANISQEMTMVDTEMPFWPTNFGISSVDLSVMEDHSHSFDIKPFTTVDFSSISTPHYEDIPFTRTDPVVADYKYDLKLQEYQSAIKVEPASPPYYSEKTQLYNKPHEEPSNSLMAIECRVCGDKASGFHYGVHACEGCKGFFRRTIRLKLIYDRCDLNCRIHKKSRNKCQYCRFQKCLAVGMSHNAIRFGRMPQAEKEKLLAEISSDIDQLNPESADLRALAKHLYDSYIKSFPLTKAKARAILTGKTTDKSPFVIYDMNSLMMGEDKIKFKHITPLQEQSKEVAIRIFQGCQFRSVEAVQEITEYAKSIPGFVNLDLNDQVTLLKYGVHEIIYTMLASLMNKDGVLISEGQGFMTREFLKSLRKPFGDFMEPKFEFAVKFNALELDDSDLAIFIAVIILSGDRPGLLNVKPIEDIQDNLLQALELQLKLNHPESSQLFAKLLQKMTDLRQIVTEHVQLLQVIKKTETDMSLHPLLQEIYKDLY

For `COP(=O)(OC)C(O)C(Cl)(Cl)Cl` (stereo not given), which outcome is on record?
Its outcome is “inactive”.

`COP(=O)(OC)OC(Br)C(Cl)(Cl)Br` (stereo not given) was tested. Which outcome did it give?
Its outcome is “inactive”.

Which outcome does the source give for `CC(Oc1cccc(Cl)c1)C(=O)O` (stereo not given) here?
Its outcome is “inactive”.

`CC(C)=CC1C(C(=O)OCN2C(=O)C3=C(CCCC3)C2=O)C1(C)C` (stereo not given) was tested. Which outcome did it give?
Its outcome is “inactive”.

For `CCC(=NOC/C=C/Cl)C1=C(O)CC(C2CCOCC2)CC1=O` (stereo not given), which outcome is on record?
The outcome was “inactive”.

Which outcome does the source give for `CC(C)[C@H](C(=O)O[C@H](C#N)c1cccc(Oc2ccccc2)c1)c1ccc(Cl)cc1` here?
The outcome was “inactive”.

`CN(C)NC(=O)CCC(=O)O` was tested. Which outcome did it give?
Its outcome is “inactive”.

With `CC1=NNC(=O)N(/N=C/c2cccnc2)C1` as the molecule, how does the outcome read?
The outcome was “inactive”.

For `CON=C(C(=O)OC)c1ccccc1CON=C(C)c1cccc(C(F)(F)F)c1`, which outcome is on record?
The outcome was “inactive”.

How did the outcome turn out when `CCCOc1nn(C(=O)NS(=O)(=O)c2ccccc2C(=O)OC)c(=O)n1C` was run?
The outcome was “inactive”.

With `O=c1ccc(=O)[nH][nH]1` as the molecule, how does the outcome read?
Its outcome is “inactive”.

With `CCCCN(CC)c1c([N+](=O)[O-])cc(C(F)(F)F)cc1[N+](=O)[O-]` as the molecule, how does the outcome read?
Its outcome is “inactive”.

`C[Si](Cn1cncn1)(c1ccc(F)cc1)c1ccc(F)cc1` was tested. Which outcome did it give?
The outcome was “inactive”.

`CSC1=N[C@@](C)(c2ccccc2)C(=O)N1Nc1ccccc1` was tested. Which outcome did it give?
Its outcome is “inactive”.

How did the outcome turn out when `CNC(=O)Oc1cccc2c1OC(C)(C)O2` was run?
Its outcome is “inactive”.

For `O=C(O)c1cc(Oc2ccc(C(F)(F)F)cc2Cl)ccc1[N+](=O)[O-]`, which outcome is on record?
Its outcome is “inactive”.

Which outcome does the source give for `CC(COc1ccc(Oc2ccccc2)cc1)Oc1ccccn1` (stereo not given) here?
Its outcome is “inactive”.

How did the outcome turn out when `CCOP(=S)(OCC)Oc1ccc2c(C)c(Cl)c(=O)oc2c1` was run?
Its outcome is “inactive”.

How did the outcome turn out when `CN1COCN(Cc2cnc(Cl)s2)C1=N[N+](=O)[O-]` was run?
Its outcome is “inactive”.

Which outcome does the source give for `FC(F)C(F)(F)OCC(Cn1cncn1)c1ccc(Cl)cc1Cl` (stereo not given) here?
Its outcome is “inactive”.

For `CCCCSP(=O)(SCCCC)SCCCC`, which outcome is on record?
The outcome was “inactive”.

How did the outcome turn out when `CCNc1nc(Cl)nc(NC(C)(C)C#N)n1` was run?
The outcome was “inactive”.

For `CC1(C(=O)Nc2ccc(O)c(Cl)c2Cl)CCCCC1`, which outcome is on record?
Its outcome is “inactive”.

For `N#CSCSC#N`, which outcome is on record?
The outcome was “inactive”.

Which outcome does the source give for `CNc1cnn(-c2cccc(C(F)(F)F)c2)c(=O)c1Cl` here?
The outcome was “inactive”.

With `C=C(C)[C@H]1Cc2c(ccc3c2O[C@@H]2COc4cc(OC)c(OC)cc4[C@@H]2C3=O)O1` as the molecule, how does the outcome read?
The outcome was “inactive”.

With `CCOP(=S)(OCC)OC(Cl)C(Cl)(Cl)Cl` (stereo not given) as the molecule, how does the outcome read?
Its outcome is “inactive”.

How did the outcome turn out when `CCCSP(=O)(OCC)SCCC` was run?
Its outcome is “inactive”.

How did the outcome turn out when `CCCSP(=O)(OCC)Oc1ccc(Br)cc1Cl` (stereo not given) was run?
Its outcome is “inactive”.

With `CCOP(=O)(SC(C)CC)N1CCSC1=O` (stereo not given) as the molecule, how does the outcome read?
The outcome was “inactive”.

Which outcome does the source give for `C#CCC1=C(C)C(OC(=O)C2C(C=C(C)C)C2(C)C)CC1=O` (stereo not given) here?
Its outcome is “inactive”.

How did the outcome turn out when `COc1cc(OC)nc(Sc2cccc(Cl)c2C(=O)O)n1` was run?
Its outcome is “inactive”.

How did the outcome turn out when `CCc1cccc(CC)c1N(COC)C(=O)CCl` was run?
Its outcome is “inactive”.

For `CCOP(=O)(OCC)Oc1cc(C)nc(C(C)C)n1`, which outcome is on record?
Its outcome is “inactive”.

How did the outcome turn out when `CCCCOC(=O)[C@@H](C)Oc1ccc(Oc2ccc(C#N)cc2F)cc1` was run?
The outcome was “inactive”.

With `COP(=O)(OC)SCn1c(=O)oc2cc(Cl)cnc21` as the molecule, how does the outcome read?
The outcome was “inactive”.

For `Cc1nn(-c2cc(NS(C)(=O)=O)c(Cl)cc2Cl)c(=O)n1C(F)F`, which outcome is on record?
The outcome was “inactive”.

Which outcome does the source give for `CCOP(=S)(OCC)Oc1cc(C)nc(C(C)C)n1` here?
The outcome was “inactive”.

How did the outcome turn out when `CC[C@H](C)[C@H]1O[C@]2(C=C[C@@H]1C)C[C@@H]1C[C@@H](C/C=C(\C)[C@@H](O[C@H]3C[C@H](OC)[C@@H](O[C@H]4C[C@H](OC)[C@@H](NC)[C@H](C)O4)[C@H](C)O3)[C@@H](C)/C=C/C=C3\CO[C@@H]4[C@H](O)C(C)=C[C@@H](C(=O)O1)[C@]34O)O2` was run?
Its outcome is “inactive”.

Which outcome does the source give for `COc1cccc(C(=O)NN(C(=O)c2cc(C)cc(C)c2)C(C)(C)C)c1C` here?
Its outcome is “inactive”.
